{"source": "PubChem BioAssay (NCATS)", "note": "Records with an inconclusive call do not appear. Values without a mark were called inactive. Calls come from the whole dose curve; as a rule, active = well fitted curve in the direction sought with a large enough effect; inconclusive = small, poorly fitted or top-dose-only effect, or another doubt; inactive = no such curve, though single readings can be large or run the other way. % is set by controls: 0 for no effect and ±100 for the full control effect.", "data": [{"assay": "qHTS Assay for Identifying Gametocytocidal Compounds (AID 743244);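 note: actives lower the fluorescent signal which means gametocytes are killed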", "details": "P. falciparum 3D7 stage III-V gametocytes, alamarBlue, 72 h; max response: stronger effect = lower value", "summary_of_the_method": "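Compounds are pinned into medium, gametocytes (stage III–V, 3D7, 20,000 cells/well) added, and plates held 72 h at 37 °C in 5% CO2. AlamarBlue follows for 24 h before fluorescence reading.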", "units": {"max response": "%"}, "values": [{"molecule": "CC(C)[C@@H](N)C(=O)O", "max response": 7.16}, {"molecule": "H-RKDVY-OH", "max response": -13.7}, {"molecule": "CCc1ccc(S(=O)(=O)O)cc1", "max response": -6.98}, {"molecule": "CN1C(=O)OC(C)(C)C1=O", "max response": 8.47}, {"molecule": "O=C1CCC(=O)N1CO", "max response": -5.34}]}]}
